This is an account of results in PubChem BioAssay AID1117361 (Southern Research Institute, 2015).

Among all 3,600 compounds or so, about 900 (25%) were called active. The rule behind the calls is not given here. These entries were drawn from the full list. Where a call stands in place of a potency, no number is given. Potency and affinity values are given separately.

For the assay, the target named is Protein Tat (Human immunodeficiency virus type 1 group M subtype B (isolate HXB2)) (UniProt P04608). The assay can be described thus: inhibitors of Tat binding to TAR RNA, dose response, counter-screen for Vif-APOBEC3G degradation inhibitor project, biochemical, fluorescence polarization, FAM-labeled TAR RNA (AID 1117361). The conditions noted are these: outcome: dose series up to 100 µM unless noted; series mostly up to 100 µM.
Take `O=C(CCc1nc(-c2ccccc2F)no1)NC1CCCCCC1`: the call was inactive.
In the case of `CCOc1ccc(N(CC(=O)Nc2ccccc2C(=O)NCc2ccco2)S(C)(=O)=O)cc1`, the molecule was classed as inactive.
The same measure for `CC1CN(Cc2cc(=O)[nH]c(C3CC3)n2)CC(C)O1` (stereo unspecified): “inactive”.
Consider `Cn1c(Cn2c(=O)sc3ccccc32)nnc1SCC(=O)NCc1ccc(F)cc1`, for which the molecule was classed as inactive.
For `Cc1cc(=O)oc2cc(OCC(=O)NCc3cccnc3)ccc12`, the molecule was classed as inactive.
Turning to `Fc1cc(F)cc(NC(=S)NCCCN2CCOCC2)c1`, the call was inactive.
The result for `COC(=O)c1ccccc1NC(=O)c1noc2c1CCC2` reads “inactive”.
In the case of `COc1ccccc1NC(=O)CSc1nnc(C)n1CCc1ccccc1`, the call was inactive.
Consider `COc1ccc(C2CC(c3cccs3)n3nc(N)nc3N2)cc1` (stereo unspecified), for which the outcome was inactive.
Turning to `Cc1ccc(C2CC(c3cccc(Cl)c3)n3nc(N)nc3N2)cc1` (stereo unspecified), the call was inactive.
Turning to `CCOc1cc(C)nc(NCCc2ccc(OC)c(OC)c2)n1`, the outcome was inactive.
The same measure for `COc1cc(CNCCc2ccccc2F)ccc1OCc1ccc(Cl)nc1`: “inactive”; for `Cc1ccc(NC(=O)C(C)NC(=O)OCc2ccccc2)cc1C` (stereo unspecified): “inactive”.
For the molecule `Cc1cc(=O)[nH]c2c1c(C)nn2C1CCCCC1`, the outcome was inactive.
The result for `O=C(CC1SCCNC1=O)Nc1ccc(Cl)cc1` (stereo unspecified) reads “inactive”; that for `CSc1nc(NCCCO)c2c3c(sc2n1)CN(C)CC3`, “inactive”; that for `Fc1cccc(-c2cc3nc4c(c(NCc5ccco5)n3n2)CCCC4)c1`, “inactive”.
The same measure for `CCC1=NN2C(=N)/C(=C\c3cccn3-c3cccc(Cl)c3)C(=O)N=C2S1`: “inactive”; for `COc1ccc(NC2CS(=O)(=O)CC2NCc2ccco2)cc1` (stereo unspecified): “inactive”.
Take `COc1cccc(S(=O)(=O)N2CCN(c3ccccc3F)CC2)c1`: the molecule was classed as inactive.
The same measure for `COc1ccccc1CNC(=O)COC(=O)c1ccc(NC(N)=O)cc1`: “inactive”; for `O=S(=O)(NCc1ccc2c(c1)OCO2)c1cccc(S(=O)(=O)N2CCOCC2)c1`: “inactive”.
The result for `COCCN1Cc2cccc(C(=O)NCc3ccccn3)c2C1=O` reads “inactive”; that for `Cc1cccc(N2CCN(CC(O)COc3ccc(Cl)cc3)CC2)c1` (stereo unspecified), “inactive”.
The result for `COCC(=O)NC1CCN(CC(=O)Nc2ccc(OC)cc2[N+](=O)[O-])CC1` reads “inactive”.
Turning to `CC(=O)NS(=O)(=O)c1cccnc1Nc1cccc(Cl)c1`, the molecule was called inactive.
The result for `CCc1nnc(NC(=O)c2ccc3c(c2)C(=O)N(C(C)(C)C)C3=O)s1` reads “inactive”; that for `N#Cc1cccc(Oc2ccc(S(=O)(=O)N3CCCC3)cn2)c1`, “inactive”; that for `NC(=O)C1CCCN(CC(=O)Nc2ccccc2C(=O)NC2CC2)C1` (stereo unspecified), “inactive”.
The result for `COC(=O)Cc1cc(=O)n(-c2nc3ccccc3[nH]2)[nH]1` reads “inactive”.
On to `Cc1cccc(N(CC(=O)N/N=C/c2ccc(OCC(=O)NCc3ccco3)cc2)S(C)(=O)=O)c1C`, for which the result was inactive.
The same measure for `CCn1c(CNc2ccc(C)cc2)nnc1SCC(=O)NCc1ccccc1`: “inactive”.
Take `Cc1ccc(CNC(=O)COc2ccc3c(c2)CCC3)cc1`: the result was inactive.
The result for `CCc1ccc(CNCc2cccnc2)cc1` reads “inactive”; that for `COc1ccc(OC)c(-c2cc(C(=O)NCc3cccs3)no2)c1`, “inactive”; that for `CC1(C)Oc2ccc(C(=O)NC3CCCC3)cc2N(CC(=O)N2CCOCC2)C1=O`, “inactive”.
The result for `COc1cc(SC)ccc1C(=O)Nc1c(C)cccc1C` reads “inactive”; that for `CC(Oc1ccc(Cl)cc1)C(=O)Nc1ncccn1` (stereo unspecified), “inactive”.
The same measure for `O=C(CCc1c[nH]c2ccccc12)NC1CC1`: “inactive”.
Consider `N[C@@H](Cc1c[nH]c2ccccc12)C(=O)O`, for which the molecule was classed as inactive.
The result for `Cc1cccc(C)c1N1C(=O)C2ON(c3ccccc3)C(c3ccncc3)C2C1=O` (stereo unspecified) reads “inactive”; that for `Cc1nn(CC(=O)NCc2ccccc2Cl)c(C)c1[N+](=O)[O-]`, “inactive”.
On to `O=C(Nc1cnn(Cc2c(Cl)cccc2Cl)c1)c1ccc([N+](=O)[O-])cc1`, for which the outcome was inactive.
The same measure for `Cc1sc2ncnc(OCC(=O)N3CCN(S(=O)(=O)c4ccc(Cl)cc4)CC3)c2c1C`: “inactive”.
The same measure for `CC(C)c1nc2sc3c(NCc4ccco4)ncnc3c2c2c1COC(C)(C)C2`: “inactive”; for `CCCC(=O)NC1=C(Cl)C(=O)c2ccccc2C1=O`: “inactive”; for `CCC(=O)Nc1cc2c(cc1C(=O)CC)OCCO2`: “inactive”.
For `Cc1ccc(S(=O)(=O)Nc2ccc3nc(C)sc3c2)cc1`, the molecule was called inactive.
In the case of `CC(=O)N1CCN(c2ccc(NCc3ccc4c(c3)OCO4)cc2)CC1`, the molecule was classed as inactive.
The result for `CCN1CCN(c2ccc(NC(=O)Cc3ccccc3)cc2)CC1` reads “inactive”; that for `COc1ccc(N2CCN(C(=O)COc3ccccc3)CC2)cc1`, “inactive”; that for `CCOc1ccc(S(=O)(=O)Nc2ccc(S(=O)(=O)N3CCCCC3)cc2)cc1`, “inactive”.
Regarding `Cc1snc(S(=O)(=O)Cc2ccccc2Cl)c1C#N`, the result was inactive.
For `COc1ccc(/C=C/CN2CCN(Cc3ccccc3)C(CCO)C2)cc1` (stereo unspecified), the outcome was inactive.
The result for `CSc1ccccc1NC(=O)c1noc2c1CCC2` reads “inactive”; that for `CCCCS(=O)(=O)N1CCCC(C(=O)N2CCOCC2)C1` (stereo unspecified), “inactive”; that for `COc1ccc(C2CC(O)(c3ccccc3)Oc3c(C)ccc(C)c32)cc1` (stereo unspecified), “inactive”.
The same measure for `Cn1c2ccccc2c2ccc3c(c21)C(=O)C=CC3=O`: “inactive”.
The result for `Cc1ccc(CN(C(=O)Cn2nnc3ccccc32)C(C(=O)NCc2ccco2)c2cccs2)cc1` (stereo unspecified) reads “inactive”; that for `CCOc1cc(C(C(=O)NCC2CCCO2)N(C(=O)Cn2nnc3ccccc32)c2cccc(OC)c2)ccc1O` (stereo unspecified), “inactive”; that for `CCCCn1c(SCC(=O)Nc2ccc3c(c2)OCCO3)nnc1C(CC)N(C)C` (stereo unspecified), “inactive”.
In the case of `C/C(=N\Nc1ccc2nncn2n1)c1ccc(Br)s1`, the call was inactive.
On to `COc1cc(Cc2cnc(N)nc2N)cc(OC)c1OC`, for which the molecule was called inactive.
`O=C1C(C=NC2CC2)=C(O)c2ccccc21`: the molecule was classed as inactive.
On to `COc1ccc(Cl)cc1N(CC(=O)Nc1ccc2c(c1)OCCO2)S(C)(=O)=O`, for which the molecule was called inactive.
The result for `O=C(CN1CCN(CC(=O)Nc2ccc3c(c2)OCO3)CC1)Nc1ccc(F)cc1` reads “inactive”.
With `CCn1c(=O)c2cc(C(=O)N(C)c3ccccc3F)sc2c2ccccc21`, the molecule was classed as inactive.
The same measure for `CCOC(=O)N1CCC(NC(=O)C2CCN(c3nc(-c4ccc(OC)cc4)no3)CC2)CC1`: “inactive”.
The result for `CC(C)Oc1ccc(C(=O)N(Cc2ccco2)C2CCS(=O)(=O)C2)cc1` (stereo unspecified) reads “inactive”; that for `Cc1cc(C(=O)OC2CCOC2=O)c2ccccc2n1` (stereo unspecified), “inactive”.
Turning to `O=C(CCCc1c[nH]c2ccccc12)NCc1ccc2c(c1)OCO2`, the molecule was called inactive.
On to `CS(=O)(=O)N(CC(=O)NCc1ccc2c(c1)OCO2)Cc1ccccc1`, for which the call was inactive.
The result for `CCOC(=O)C1CCCN(Cc2ccc(O)c(OC)c2)C1` (stereo unspecified) reads “inactive”; that for `CCOC(=O)C1CCCN(C(=O)c2c(-c3ccccc3Cl)noc2C)C1` (stereo unspecified), “inactive”.
The result for `O=C(OCC(=O)N1CCN(C(=O)c2ccco2)CC1)c1cc(-c2ccco2)nc2ccccc12` reads “inactive”; that for `Cc1oc(-c2ccccc2)nc1C(=O)OCC(=O)NCc1ccc(F)cc1`, “inactive”; that for `O=C(CSc1nnc2n(C3CCCCC3)c(=O)c3ccccc3n12)OC1CCCCC1`, “inactive”.
The result for `Cc1cc(Cl)c(S(=O)(=O)NCc2cccnc2)cc1OCC(=O)NC1CCCCC1` reads “inactive”; that for `O=S(=O)(c1cccs1)n1nnc2ccccc21`, “inactive”; that for `COc1cc(-c2nnc(SCc3cc(=O)oc4cc(O)c(O)cc34)o2)cc(OC)c1OC`, “inactive”.
As for `C=C(c1ccc(OCCO)cc1)c1ccc(OCCO)cc1`, the molecule was called inactive.
The same measure for `CC(=O)N1CCN(c2ccc(NC(=O)COc3ccc(Cl)cc3Cl)cc2)CC1`: “inactive”; for `Cc1nc2ccc(NS(=O)(=O)c3ccc(F)cc3F)cc2s1`: “inactive”; for `CC1(C)C/C(=C(/C#N)C(N)=O)CCO1`: “inactive”.
The same measure for `COc1cc2c(cc1OC)C(C(=O)O)C(c1cc(Br)c(O)c(OC)c1)N(C)C2=O` (stereo unspecified): “inactive”.
The result for `Cc1sc2ncnc(OCC(=O)NCC3CCCO3)c2c1C` (stereo unspecified) reads “inactive”; that for `CN(Cc1ccccc1)C(=O)C1CCCN1S(=O)(=O)c1ccc2c(c1)n(C)c(=O)c(=O)n2C` (stereo unspecified), “inactive”.
For `O=C(NCCSCc1ccccc1)c1ccc(C2SCC(=O)N2Cc2ccccc2)cc1` (stereo unspecified), the result was inactive.
With `CCCn1nc(Oc2nc(SC)nc(N(C)C)n2)ccc1=O`, the molecule was called inactive.
On to `O=C(Nn1cnnc1)c1cc(-c2cccc(Br)c2)nc2ccccc12`, for which the molecule was called inactive.
On to `COc1ccc2nc(-c3ccccc3)cc(C(=O)OCC(=O)N3CC(C)OC(C)C3)c2c1` (stereo unspecified), for which the call was inactive.
With `CC(C)OP(=O)(OC(C)C)C(O)c1ccc(N(C)C)cc1` (stereo unspecified), the result was inactive.
As to `Cc1oc(/N=C/c2cccc3ccccc23)c(C#N)c1C`, the molecule was called inactive.
The same measure for `O=C1C=C(c2c(O)ccc3ccccc23)c2ccccc2C1=O`: “inactive”; for `COc1ccc(CCN2CC(C(=O)NCC(c3ccccc3)N(C)C)CC2=O)cc1OC` (stereo unspecified): “inactive”; for `COc1cc2c(cc1OC)C(C)N(C(=O)c1cc3n(n1)C(C(F)(F)F)CC(c1ccco1)N3)CC2` (stereo unspecified): “inactive”.
The same measure for `Cc1[nH]c(=O)[nH]c(=O)c1S(=O)(=O)N1CCCC(C(=O)NCCc2ccccc2)C1` (stereo unspecified): “inactive”; for `CCC(C)[C@H](NC(=O)N1CCCC1)C(=O)O` (stereo partly specified): “inactive”; for `CCOC(=O)c1[nH]nc(-c2c(O)cc(C)cc2O)c1-c1csc(C)n1`: “inactive”.
The same measure for `CC(=O)N1CCc2cc(S(=O)(=O)NC(C(=O)NC3CCCc4ccccc43)C(C)C)ccc21` (stereo unspecified): “inactive”.
As to `Cc1nc2ccc(S(=O)(=O)NC(C(=O)N3CCC(C)CC3)C(C)C)cc2s1` (stereo unspecified), the outcome was inactive.
For the molecule `COC(=O)C1CCCN1S(=O)(=O)c1ccc2ccccc2c1` (stereo unspecified), the molecule was classed as inactive.
Consider `Cc1ccc(Nc2nc3ccccc3nc2-n2nc(C)cc2C)cc1`, for which the result was inactive.
Turning to `COCCn1c(SCC(=O)Nc2cccc(C)n2)nnc1-c1ccco1`, the molecule was called inactive.
With `Cc1cccc(NC(=O)CSc2nnc(-c3ccccc3C)o2)c1`, the call was inactive.
With `Cc1c(Cl)cccc1NC(=O)CSc1nnc(C)n1-c1ccccc1`, the outcome was inactive.
The result for `Cc1nc(SCC(=O)Nc2ccnc3ccccc23)n[nH]1` reads “inactive”.
In the case of `Cc1cc(SCC(=O)Nc2ccccc2C)nc(C)n1`, the result was inactive.
As for `CC(C)Cn1c(SCC(=O)Nc2cccnc2Cl)nnc1-c1ccco1`, the call was inactive.
The same measure for `CCC1(C)Cc2c(sc(NC(=O)CCC(=O)O)c2C#N)CO1` (stereo unspecified): “inactive”; for `CCCSc1nc2c(cnn2-c2ccc(C)cc2)c(=O)[nH]1`: “inactive”.
